Test [1] concerns the target Transient receptor potential cation channel subfamily V member 1 (Homo sapiens) (UniProt Q8NER1). Nature of the test: HTS Assay for Compounds that Act as Enhancers of the Vanilloid Receptor 1 (AID 488979). Further: 0% is about no effect. Summed up:
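TRPV1 cells loaded with Fluo-8 calcium dye; compound added and Ca2+ signal (ex 480/em 520 nm) followed 3 min, then capsaicin at EC20 added and read 2 more min to detect enhancement.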

Test [2] addresses Thyrotropin receptor (Homo sapiens) (UniProt P16473). Nature of the test: qHTS Assay for Antagonists of the Thyroid Stimulating Hormone Receptor (AID 488980). Further: series mostly up to about 58 µM; 0% is about no effect. The gist of the method:
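Readout is cAMP by HTRF competition between cellular cAMP and cAMP-d2 for a cryptate-labelled antibody. Antagonism was assessed in TSHR-transfected HEK293 cells stimulated with 4 nM TSH (EC80, final) in the presence of RO 20-1724.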

Test [3] addresses D(1A) dopamine receptor (Homo sapiens) (UniProt P21728). Nature of the test: HTS Assay for Allosteric Agonists of the Human D1 Dopamine Receptor: Primary Screen for Agonists (AID 488981). Further: 0% is about no effect. Summed up: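 Tetracycline-induced HEK293 Trex D1 cells with forced coupling to calcium, loaded with no-wash calcium dye; kinetic fluorescence read 180 s after compound addition for agonism, then a further 180 s after an EC20 dopamine challenge for potentiation.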

The nature of test [4]: Validation screen for small molecules that induce genotoxicity in human embryonic kidney (HEK293T) cells expressing luciferase-tagged ELG1 (AID 493106). Further: 0% is about no effect. The gist of the method: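 In this validation screen, increased ELG1-luciferase signal flags compounds causing genetic stress. HEK293T reporter cells are treated 16 hr (37 °C, 5% CO2), developed with ONE-Glo for 30 min at room temperature, and imaged on a CCD-based reader.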

For test [5], the target named is ATPase family AAA domain-containing protein 5 (Homo sapiens) (UniProt Q96QE3). Nature of the test: Validation screen for small molecules that inhibit ELG1-dependent DNA repair in human embryonic kidney (HEK293T) cells expressing luciferase-tagged ELG1 (AID 493107).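 Further: cells co-treated with the DNA-damaging agent 5-fluorouridine alongside compound; series mostly up to about 46 µM; on the % scale 0 is the no-effect control and ±100 the full control effect; inhibitors lower the ELG1-luciferase luminescence signal; nearly all actives have a fitted effect of over 70% in size.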 Summed up:
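Compounds reducing 5-fluorouridine-driven ELG1-luciferase signal in HEK293T cells were scored; exposure lasted 16 hr at 37 °C with luminescence detected via ONE-Glo.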

Test [6] addresses Thyrotropin-releasing hormone receptor (Homo sapiens) (UniProt P34981). The test is described as follows: qHTS for Small Molecule Agonists and Allosteric Enhancers of Human TRH Receptor: Validation Screen for Agonists (AID 493127;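 active means calcium activation more than 3 SD above the typical response in the agonist read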;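 further: intracellular calcium rise by fluo-8 fluorescence before TRH EC20 addition; 0% is about no effect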). The following applies: TRH receptor agonist cell assay; at 2 µM; stronger effect = higher value. The gist of the method: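 Kinetic fluorescence assay of agonist-induced calcium release: overnight-plated TRHR cells, room-temperature fluo-8 loading, baseline then compound addition with per-second reads.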

Test [7] is described as follows: Nrf2 qHTS screen for inhibitors: Validation (AID 493153; active means well fitted inhibition curve with a large enough effect in the main read-out, with a control signal flat, not every such curve was filed as active). The settings on record: viability change: measured here: cytotoxicity max response. The gist of the method:
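In this counterscreened reporter format, each well gives two signals: CellTiter-Fluor fluorescence for cytotoxicity and ARE-luciferase luminescence for Nrf2 function. A549 ARE_Fluc cells in 5% FBS OPTI-MEM were exposed to compound titrations for 18-24 h.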

Test [8] is described as follows: qHTS for Inhibitors of Cell Surface uPA Generation: Validation Assay (AID 493164).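 Further: RAW 264.7 macrophage cells exposed to compound for 18 h; 0% is about no effect.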 Summed up: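 Compounds are titrated over seven points (2.45 nM–38.3 uM final) onto pre-plated RAW 264.7 cells and incubated for 18 h. Retained intracellular ATP, measured with ATP-Lite, indicates blocked lethal factor entry.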
Background: Quantitative high-throughput screening tests each substance at several concentrations.

For test [9], the target named is Galactokinase (Homo sapiens) (UniProt P51570). Nature of the test: qHTS Validation Assay for Inhibitors of Human Galactokinase (GALK) (AID 493189). Further: 0% is about no effect. The gist of the method:
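5 nM GALK / 100 uM galactose / 35 uM ATP, 20 mM HEPES pH8.0, 5 mM MgCl2, 60 mM NaCl, 1 mM DTT, 0.01% BSA (final). RT 1 h; Kinase-Glo Plus luminescence.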

Test [10] can be described thus: Validation screen for small molecules that induce DNA re-replication in SW480 colon adenocarcinoma cells (AID 504364). Further: 0% is about no effect. The gist of the method:
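Hoechst-stained SW480 nuclei, imaged at 405 nm excitation after 48 hr compound exposure, were counted for elevated DNA content as the re-replication signal.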

Test [11] addresses Peptidyl-prolyl cis-trans isomerase NIMA-interacting 1 (Homo sapiens) (UniProt Q13526). The test is described as follows: qHTS Validation Assay to Find Inhibitors of Pin1 (AID 504536; active means well fitted inhibition curve with a large enough effect in the polarisation, with a control signal flat, not every such curve was filed as active; the % refers to the polarisation;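 further: 0% = full Pin1 enzyme wells and -100% = no-enzyme wells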). Summed up: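 Fluorescence polarization competition: compounds (titration) displace HiFluor-488-labeled Pin1-1b peptide from Pin1 (0.3 uM final) in pH 7.5 HEPES buffer with DTT, 10 min at room temperature; %Activity normalized to no-enzyme wells, curves fitted.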

For test [12], the target named is Phosphoglycerate kinase, glycosomal (Trypanosoma brucei brucei) (UniProt P07378). The test is described as follows: qHTS Validation Assay to Find Inhibitors of Phosphoglycerate Kinase (AID 504547).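 Further: control wells lack PGK and mark full inhibition.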 Summed up: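 Compounds are pinned into the substrate/PGK mixture, and GAPDH (100nM final) is added to start the reaction by producing 1,3-BPG. After 60 minutes at room temperature, Kinase-Glo Plus is added and luminescence is measured 10 minutes later.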

The target of test [13] is phosphoglycerate mutase (Leishmania major) (UniProt Q4Q090). Nature of the test: qHTS Validation Assay to Find Inhibitors of Phosphoglycerate Mutase (AID 504548). Further: series mostly up to about 58 µM; on the % scale 0 is the no-effect control and ±100 the full control effect. The gist of the method:
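Lm PGAM 1.25nM final; 100 mM TEA pH 7.6, 5 mM MgCl2, 0.01% Tween-20; 45 min RT; Kinase-GloPlus, 10 min; end-point luminescence. Enzyme-free wells as negative controls.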

The nature of test [14]: Inducers of the Endoplasmic Reticulum Stress Response (ERSR) in human glioma: Validation (AID 504836). Further: 0% is about no effect. Summed up:
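Stably transfected U87-MG glioma cells carrying a GRP78-based luciferase sensor; 16 h compound incubation. Luminescence end-point read 10 min after Bright-Glo addition at room temperature.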

Test [15] has as its target Ubiquitin carboxyl-terminal hydrolase 1 (Homo sapiens) (UniProt O94782). The test is described as follows: Inhibitors of USP1/UAF1: Pilot qHTS (AID 504865).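 Further: rhodamine fluorescence freed from ubiquitin-rhodamine substrate followed over time; top concentration of the series differs between compounds; on the % scale 0 is the no-effect control and ±100 the full control effect; nearly all actives have a fitted effect of over 35% in size.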 The gist of the method: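 In 50mM HEPES pH 7.8 containing 0.5mM EDTA, 1mM TCEP, 0.1 mg/ml BSA and 0.01% Tween-20, 1nM USP1/UAF1 is exposed to compound for 15 min, then Ub-Rho (150nM final) is added and fluorescence is read over time.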

Test [16] is described as follows: qHTS for Inhibitors of ATXN expression: Validation of Cytotoxic Assay (AID 588349). Further: on the % scale 0 is the no-effect control and ±100 the full control effect. The gist of the method:
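Toxicity of test compounds toward HEK293 cells is scored from cellular ATP content measured by CellTiter Glo. Cells receive titrated doses and incubate 72 hr at 37 degrees C beforehand.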

Test [17] in a line: qHTS for Inhibitors of ATXN expression: Validation (AID 588378). Further: series mostly up to about 57 µM; on the % scale 0 is the no-effect control and ±100 the full control effect; nearly all actives have a fitted effect of over 75% in size. Summed up: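 Compounds were pinned onto attached HEK293 cells carrying an ATXN2-firefly luciferase construct and incubated 24 hrs at 37 degrees C. Each well then received a fluorescent viability reagent followed by luciferase substrate for end-point luminescence.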
For test [18], the target named is ATP-dependent 6-phosphofructokinase (Trypanosoma brucei brucei) (UniProt O15648). The test is described as follows: qHTS Assay to Find Inhibitors of T. brucei phosphofructokinase: hit validation (AID 492961).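 Further: luminescence reports ADP formed as PFK phosphorylates fructose-6-phosphate with ATP; series mostly up to about 51 µM; on the % scale 0 is the no-effect control and ±100 the full control effect.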 Summed up: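 Inhibition of parasite PFK is measured as reduced ADP formation, quantified via luciferase after ATP depletion. Assay used 0.1 mM ATP, 0.5 mM F6P, 1.25 nM enzyme, 45 min incubation.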
Sequence of ATP-dependent 6-phosphofructokinase (Trypanosoma brucei brucei) (O15648 whole entry, looked up): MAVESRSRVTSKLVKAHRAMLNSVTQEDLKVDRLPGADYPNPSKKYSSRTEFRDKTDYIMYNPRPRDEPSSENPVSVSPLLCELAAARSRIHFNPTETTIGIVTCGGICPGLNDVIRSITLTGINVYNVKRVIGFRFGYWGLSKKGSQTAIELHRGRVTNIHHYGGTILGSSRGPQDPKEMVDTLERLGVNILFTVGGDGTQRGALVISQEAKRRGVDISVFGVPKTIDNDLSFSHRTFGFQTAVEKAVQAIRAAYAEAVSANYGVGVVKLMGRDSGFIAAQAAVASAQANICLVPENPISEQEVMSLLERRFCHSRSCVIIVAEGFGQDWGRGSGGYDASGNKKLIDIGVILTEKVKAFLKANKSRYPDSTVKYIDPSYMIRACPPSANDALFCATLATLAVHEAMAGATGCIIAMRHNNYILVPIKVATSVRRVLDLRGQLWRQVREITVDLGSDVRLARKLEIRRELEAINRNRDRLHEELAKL

SMILES strings stand for the structures. Results filed as inconclusive are left out. The source made the active and inactive calls. Unless noted, the call rests on the fitted dose curve; in most records, active means well fitted curve in the direction sought with a large enough effect; inconclusive means small, poorly fitted or top-dose-only effect, or another doubt; inactive means no such curve, though single readings can be large; an effect the other way counts as inactive or inconclusive.

Sequence of D(1A) dopamine receptor (Homo sapiens) (P21728 whole entry, looked up): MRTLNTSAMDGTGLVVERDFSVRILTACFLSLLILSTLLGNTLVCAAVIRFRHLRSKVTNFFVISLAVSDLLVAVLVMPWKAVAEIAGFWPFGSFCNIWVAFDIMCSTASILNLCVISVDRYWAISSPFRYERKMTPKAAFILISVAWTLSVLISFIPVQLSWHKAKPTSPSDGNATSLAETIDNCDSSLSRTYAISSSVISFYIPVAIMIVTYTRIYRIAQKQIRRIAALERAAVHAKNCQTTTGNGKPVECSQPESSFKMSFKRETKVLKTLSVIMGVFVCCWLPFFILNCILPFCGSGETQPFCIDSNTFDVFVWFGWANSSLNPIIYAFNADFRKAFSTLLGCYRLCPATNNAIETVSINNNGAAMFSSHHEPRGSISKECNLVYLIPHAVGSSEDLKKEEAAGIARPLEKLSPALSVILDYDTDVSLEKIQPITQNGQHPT
Sequence of Peptidyl-prolyl cis-trans isomerase NIMA-interacting 1 (Homo sapiens) (Q13526 whole entry, looked up): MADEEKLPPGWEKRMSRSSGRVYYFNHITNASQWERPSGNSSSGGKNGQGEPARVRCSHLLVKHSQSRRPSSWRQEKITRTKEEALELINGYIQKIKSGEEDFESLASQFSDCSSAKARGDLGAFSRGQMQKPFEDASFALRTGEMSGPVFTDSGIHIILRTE
Sequence of phosphoglycerate mutase (Leishmania major) (Q4Q090 1-553): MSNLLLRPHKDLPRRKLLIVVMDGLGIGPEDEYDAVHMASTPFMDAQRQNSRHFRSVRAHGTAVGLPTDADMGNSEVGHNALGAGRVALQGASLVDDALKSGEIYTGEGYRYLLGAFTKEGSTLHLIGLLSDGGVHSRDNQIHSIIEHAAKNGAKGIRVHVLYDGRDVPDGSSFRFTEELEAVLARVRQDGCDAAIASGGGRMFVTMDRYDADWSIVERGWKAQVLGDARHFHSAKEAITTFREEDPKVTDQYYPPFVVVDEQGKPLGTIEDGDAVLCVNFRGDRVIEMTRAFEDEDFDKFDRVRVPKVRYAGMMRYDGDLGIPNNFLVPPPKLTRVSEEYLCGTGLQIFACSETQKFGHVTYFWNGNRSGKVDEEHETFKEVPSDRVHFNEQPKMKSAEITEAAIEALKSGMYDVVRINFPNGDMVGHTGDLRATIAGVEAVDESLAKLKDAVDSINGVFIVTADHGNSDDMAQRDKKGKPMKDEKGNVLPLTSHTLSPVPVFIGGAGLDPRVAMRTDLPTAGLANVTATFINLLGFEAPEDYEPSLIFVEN
Sequence of Thyrotropin receptor (Homo sapiens) (P16473 whole entry, looked up): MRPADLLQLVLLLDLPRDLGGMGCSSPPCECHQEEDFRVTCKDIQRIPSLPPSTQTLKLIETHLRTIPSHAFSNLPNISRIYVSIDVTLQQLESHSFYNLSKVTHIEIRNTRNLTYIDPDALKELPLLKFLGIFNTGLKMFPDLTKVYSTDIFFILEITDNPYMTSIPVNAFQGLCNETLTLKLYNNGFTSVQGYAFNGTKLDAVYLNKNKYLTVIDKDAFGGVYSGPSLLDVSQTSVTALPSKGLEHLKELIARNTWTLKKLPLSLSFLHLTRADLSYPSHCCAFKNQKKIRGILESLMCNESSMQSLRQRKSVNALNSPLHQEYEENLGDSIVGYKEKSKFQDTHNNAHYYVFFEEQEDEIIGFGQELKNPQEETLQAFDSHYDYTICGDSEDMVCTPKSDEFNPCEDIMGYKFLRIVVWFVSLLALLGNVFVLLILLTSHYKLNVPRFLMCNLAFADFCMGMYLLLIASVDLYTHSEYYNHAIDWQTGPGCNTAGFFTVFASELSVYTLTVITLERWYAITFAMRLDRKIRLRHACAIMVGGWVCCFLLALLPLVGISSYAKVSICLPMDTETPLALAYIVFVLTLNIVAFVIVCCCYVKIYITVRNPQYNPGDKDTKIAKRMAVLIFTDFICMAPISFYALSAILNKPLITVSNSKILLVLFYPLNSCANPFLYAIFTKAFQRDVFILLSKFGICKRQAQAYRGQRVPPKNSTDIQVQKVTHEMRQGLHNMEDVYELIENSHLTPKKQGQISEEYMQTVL
Sequence of Transient receptor potential cation channel subfamily V member 1 (Homo sapiens) (Q8NER1 whole entry, looked up): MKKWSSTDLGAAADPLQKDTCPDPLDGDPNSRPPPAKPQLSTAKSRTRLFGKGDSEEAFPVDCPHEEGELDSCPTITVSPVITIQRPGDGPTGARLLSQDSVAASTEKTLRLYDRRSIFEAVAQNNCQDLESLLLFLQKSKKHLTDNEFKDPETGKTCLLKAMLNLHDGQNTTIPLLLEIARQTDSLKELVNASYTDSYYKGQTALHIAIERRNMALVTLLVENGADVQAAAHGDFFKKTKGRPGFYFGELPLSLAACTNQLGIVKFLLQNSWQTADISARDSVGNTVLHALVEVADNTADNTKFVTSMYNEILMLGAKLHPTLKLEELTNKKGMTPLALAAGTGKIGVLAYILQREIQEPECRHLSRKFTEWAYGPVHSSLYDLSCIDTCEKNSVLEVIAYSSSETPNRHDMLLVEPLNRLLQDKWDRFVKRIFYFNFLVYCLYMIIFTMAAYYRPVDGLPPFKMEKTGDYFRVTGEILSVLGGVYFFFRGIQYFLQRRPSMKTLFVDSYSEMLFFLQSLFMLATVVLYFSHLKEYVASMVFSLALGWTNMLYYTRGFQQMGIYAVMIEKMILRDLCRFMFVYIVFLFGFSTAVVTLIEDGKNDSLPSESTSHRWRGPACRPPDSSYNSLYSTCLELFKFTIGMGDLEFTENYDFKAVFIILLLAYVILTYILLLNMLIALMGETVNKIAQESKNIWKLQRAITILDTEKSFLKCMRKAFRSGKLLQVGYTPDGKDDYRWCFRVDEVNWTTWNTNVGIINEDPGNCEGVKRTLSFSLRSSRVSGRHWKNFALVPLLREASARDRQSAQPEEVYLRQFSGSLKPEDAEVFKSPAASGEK
Sequence of Ubiquitin carboxyl-terminal hydrolase 1 (Homo sapiens) (O94782 whole entry, looked up): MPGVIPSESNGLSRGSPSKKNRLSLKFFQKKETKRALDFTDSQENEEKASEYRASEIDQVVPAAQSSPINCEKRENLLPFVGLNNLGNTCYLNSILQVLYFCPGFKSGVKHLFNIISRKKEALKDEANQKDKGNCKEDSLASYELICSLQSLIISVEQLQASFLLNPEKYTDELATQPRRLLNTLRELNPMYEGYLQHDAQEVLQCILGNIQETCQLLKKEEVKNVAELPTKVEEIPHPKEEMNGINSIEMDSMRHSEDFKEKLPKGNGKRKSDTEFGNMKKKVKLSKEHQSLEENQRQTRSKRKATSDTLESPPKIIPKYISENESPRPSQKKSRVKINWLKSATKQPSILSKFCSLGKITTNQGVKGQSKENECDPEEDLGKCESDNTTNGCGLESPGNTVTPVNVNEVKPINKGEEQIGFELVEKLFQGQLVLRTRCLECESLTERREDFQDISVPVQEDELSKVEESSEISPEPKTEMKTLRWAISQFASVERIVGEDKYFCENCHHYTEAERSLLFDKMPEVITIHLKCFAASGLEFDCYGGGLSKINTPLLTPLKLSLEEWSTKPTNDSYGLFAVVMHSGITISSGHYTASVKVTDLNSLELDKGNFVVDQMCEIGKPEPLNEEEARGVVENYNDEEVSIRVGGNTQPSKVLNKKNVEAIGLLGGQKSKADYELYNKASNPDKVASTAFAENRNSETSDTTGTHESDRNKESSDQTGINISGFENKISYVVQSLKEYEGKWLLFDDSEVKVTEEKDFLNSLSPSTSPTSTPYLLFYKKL
Sequence of Galactokinase (Homo sapiens) (P51570 whole entry, looked up): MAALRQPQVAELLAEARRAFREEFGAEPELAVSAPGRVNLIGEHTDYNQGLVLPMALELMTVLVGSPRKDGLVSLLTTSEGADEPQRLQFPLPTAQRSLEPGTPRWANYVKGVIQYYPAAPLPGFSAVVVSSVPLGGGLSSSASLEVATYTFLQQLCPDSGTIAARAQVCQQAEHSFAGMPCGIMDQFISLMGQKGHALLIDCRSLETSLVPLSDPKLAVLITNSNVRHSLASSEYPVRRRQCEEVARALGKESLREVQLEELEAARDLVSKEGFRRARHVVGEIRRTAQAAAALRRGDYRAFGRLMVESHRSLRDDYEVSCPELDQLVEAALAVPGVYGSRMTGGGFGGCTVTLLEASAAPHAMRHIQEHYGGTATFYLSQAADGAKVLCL
Sequence of Thyrotropin-releasing hormone receptor (Homo sapiens) (P34981 whole entry, looked up): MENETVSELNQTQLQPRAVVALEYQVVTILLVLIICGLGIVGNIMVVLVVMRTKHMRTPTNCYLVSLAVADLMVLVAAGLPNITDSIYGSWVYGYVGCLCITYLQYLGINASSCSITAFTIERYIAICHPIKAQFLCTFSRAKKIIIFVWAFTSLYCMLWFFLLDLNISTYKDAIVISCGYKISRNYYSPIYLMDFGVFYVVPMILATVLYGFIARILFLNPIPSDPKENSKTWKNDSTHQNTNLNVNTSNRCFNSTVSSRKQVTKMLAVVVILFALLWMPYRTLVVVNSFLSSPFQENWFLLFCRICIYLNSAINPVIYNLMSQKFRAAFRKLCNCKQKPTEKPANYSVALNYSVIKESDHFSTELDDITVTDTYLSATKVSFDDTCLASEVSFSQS

As for `NCCc1ccc(O)cc1`, the outcome in [1], in test [2], in test [4], in test [5], in test [7] and in test [8] was inactive. Further, the outcome in [9], in test [10], in test [11], in test [12], in test [13] and in [14] was inactive. In addition, the result in test [16] and in [17] was inactive. The Potency result in test [3] and in test [15] was “inactive” throughout. For the same compound, the activation in [6] was 1.31% (inactive). In addition, in [7], the viability change was -8.88%.
Turning to `CC(C)c1cccc(C(C)C)c1O`, the result in test [1], in test [2], in [4], in test [5], in [7] and in test [8] was inactive. Moreover, the call in [9], in test [10], in [11], in test [12], in test [13] and in test [16] was inactive. Besides, in [17], the result was inactive. Further, the Potency entry in test [3] and in test [15] was “inactive” throughout. In addition, in [6], the activation was -6.88% (inactive). Moreover, the viability change in [7] came to 0.059%.
Regarding `O=C(O)CCCc1ccc(N(CCCl)CCCl)cc1`, the result in test [1], in test [2], in test [4], in [5], in [8] and in test [9] was inactive. In addition, the call in test [10], in [11], in test [12], in test [13], in test [16] and in test [17] was inactive. Further, the Potency entry in test [3] and in test [15] was “inactive” each time. Moreover, the activation in test [6] was -4.56% (inactive).
Regarding `NC(=O)CC[C@@H]1NC(=O)[C@H](Cc2ccccc2)NC(=O)[C@H](Cc2ccc(O)cc2)NC(=O)[C@@H](N)CSSC[C@@H](C(=O)N2CCC[C@H]2C(=O)N[C@@H](CCCN=C(N)N)C(=O)NCC(N)=O)NC(=O)[C@H](CC(N)=O)NC1=O`, in [18], the outcome was inactive.
As for `Clc1ccc(C(c2ccc(Cl)cc2)C(Cl)(Cl)Cl)cc1`, in test [18], the outcome was inactive. Moreover, the Potency result in test [15] is “inactive”.
As for `O=P1(N(CCCl)CCCl)NCCCO1` (stereo not given), the result in test [1], in test [2], in [4], in [5], in test [7] and in test [8] was inactive. In addition, the compound was classed as inactive in test [9], in test [10], in [11], in test [12], in test [13] and in test [16]. Moreover, the compound was called inactive in test [17]. Also, the Potency entry in test [3] and in test [15] was “inactive” each time. The activation in test [6] was -0.25% (inactive). In addition, the viability change in test [7] is -1.15%.
In the case of `CC(C)NC(C)C`, in test [18], the outcome was inactive. In test [15], the Potency entry is “inactive”.
For the compound `C=C(C)[C@H]1CN[C@H](C(=O)O)[C@H]1CC(=O)O`, the result in [1], in test [2], in test [18], in test [4], in [5] and in test [7] was inactive. The outcome in test [8], in test [9], in [10], in [11], in test [12] and in test [13] was inactive. Further, the compound was classed as inactive in test [16] and in test [17]. In addition, the Potency entry in test [3] and in test [15] was “inactive” each time. The activation in [6] was 1.12% (inactive). Moreover, the viability change in test [7] worked out at 1.68%.

Source of the values: PubChem BioAssay (NCATS).
